Experimental findings from PubChem BioAssay (EPA / NIEHS) are described below.

Assay [1] in a line: ATG_NFI_CIS: Attagene CIS-FACTORIAL HepG2 Assay for human Nuclear Factor I (NFI) (AID 2282989). Particulars: HepG2 cis-regulatory reporter, NFI response element transcription; actives raise or lower the signal. A digest of the protocol: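 Reporter transcripts were measured by RT-PCR with fluorescent primer extension and capillary electrophoresis 24 h post-treatment. HepG2 cells carried transiently transfected cis-regulated reporter constructs reporting endogenous factor activity; gain or loss fitted against DMSO baseline.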

Assay [2] has as its target Myc proto-oncogene protein (Homo sapiens) (UniProt P01106). The assay can be described thus: ATG_Myc_CIS: Attagene CIS-FACTORIAL HepG2 Assay for human Myelocytomatosis (Myc) Proto-Oncogene Transcription Factor (AID 2282990). Particulars: HepG2, Attagene cis-reporter transcription factor activity; actives raise or lower the signal. A digest of the protocol: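 Transiently transfected HepG2 cells bearing cis-promoter reporter units for endogenous transcription factors; 24 h exposure. Reporter mRNA measured by RT-PCR, 6-FAM primer extension, HpaI cut and capillary electrophoresis; bidirectional fit relative to DMSO.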

A short description of assay [3]: ATG_NF_kB_CIS: Attagene CIS-FACTORIAL HepG2 Assay for human Nuclear Factor Kappa B (NF-kB) (AID 2282991). Conditions: HepG2 Attagene cis-factorial NF-kB reporter mRNA; actives raise or lower the signal. The method in brief: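 HepG2 cells transfected with cis-promoter-driven reporter units, so endogenous transcription factor activity is measured. Reporter mRNA quantified 24 h after dosing by RT-PCR and capillary electrophoresis, with bidirectional fitting against DMSO.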

Assay [4] is described as follows: ATG_NRF2_ARE_CIS: Attagene CIS-FACTORIAL HepG2 Assay for human Nuclear Factor Erythroid 2 Related Factor 2 (NFR2) response to Antioxidant Response Elements (ARE) (AID 2282992).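 As to AC50: reporter mRNA level measured by RT-PCR and capillary electrophoresis fluorescence.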 Conditions: HepG2 Attagene ARE/NRF2 reporter, transcription factor activity; actives raise or lower the signal. The method in brief:
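Multiplexed reporter mRNA profiling in HepG2 after a 24 h chemical exposure. Curves fitted in both directions relative to DMSO negative control.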

The nature of assay [5]: ATG_Oct_MLP_CIS: Attagene CIS-FACTORIAL HepG2 Assay for human Octamer-Binding Transcription Factor (Oct) (AID 2282993). Particulars: HepG2 Attagene cis-factorial Oct reporter, mRNA; actives raise or lower the signal. A digest of the protocol: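 Readout is reporter transcript level from RT-PCR with fluorescent primer extension and capillary electrophoresis, fitted in both directions against DMSO. Transfected HepG2 reporter units report endogenous factor activity after 24 h dosing.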

Assay [6] can be described thus: BSK_3C_TissueFactor: BioMAP Diversity Plus: 3C Assay for Tissue Factor Biomarker Activity (AID 2282997). Conditions: BioMAP 3C HUVEC, tissue factor biomarker readout; actives raise or lower the signal. A digest of the protocol:
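Endothelial monolayers (human umbilical vein, primary) are dosed, incubated 24 h, and assayed for Tissue Factor by ELISA; DMSO serves as negative control for bidirectional fitting.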

A short description of assay [7]: BSK_3C_uPAR: BioMAP Diversity Plus: 3C Assay for Urokinase-type plasminogen activator receptor (uPAR) Biomarker Activity (AID 2282998). Conditions: BioMAP 3C HUVEC, uPAR biomarker ELISA; actives raise or lower the signal. A digest of the protocol: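 Cell-surface uPAR on HUVEC (3C system) read by ELISA at 24 h post-treatment, with DMSO as baseline and fitting in both directions. Parallel cultures stained with SRB to flag overt cytotoxicity.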

Assay [8] is described as follows: BSK_3C_VCAM1: BioMAP Diversity Plus: 3C Assay for Vascular cell adhesion molecule 1 (VCAM1) Biomarker Activity (AID 2282999). Conditions: BioMAP 3C HUVEC, VCAM1 ELISA, cytokine-stimulated; actives raise or lower the signal. The method in brief: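 Human umbilical vein endothelial cells (3C system), biomarker read by ELISA 24 h after dosing; bidirectional fit against DMSO baseline. Cytotoxicity tracked by SRB total-protein staining in parallel cultures at biomarker time.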

In assay [9] the target is human Peroxisome Proliferator-activated Receptor alpha (PPARa), PPARA (gene 5465) (UniProt Q07869). The assay can be described thus: ATG_PPARa_TRANS: Attagene TRANS-FACTORIAL HepG2 Assay for human Peroxisome Proliferator-activated Receptor alpha (PPARa) (AID 2283001; active = hit-call score of the fitted dose curve at least 0.9, where 1 is the maximum;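 as to AC50: potency for gain of reporter signal over DMSO so agonist or activator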). A digest of the protocol: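 Measures transcriptional activity of an exogenous chimeric PPARa-Gal4 protein in transiently transfected HepG2 cells after 24 h dosing. Reporter mRNA quantified via RT-PCR and capillary electrophoresis; DMSO served as negative control.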

Assay [10] has as its target human Peroxisome Proliferator-activated Receptor delta (PPARd), PPARD (gene 5467) (UniProt Q03181). The assay can be described thus: ATG_PPARd_TRANS: Attagene TRANS-FACTORIAL HepG2 Assay for human Peroxisome Proliferator-activated Receptor delta (PPARd) (AID 2283002; active = hit-call score of the fitted dose curve at least 0.9, where 1 is the maximum). A digest of the protocol: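 HepG2 cells transiently transfected with GAL4-UAS multiplexed reporter units driven by exogenous chimeric NR-GAL4 proteins; 24 h compound exposure. Reporter mRNA measured by RT-PCR, 6-FAM primer extension, HpaI digestion and capillary electrophoresis; gain of signal fitted relative to DMSO.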

Assay [11] deals with Peroxisome proliferator-activated receptor gamma (Homo sapiens) (UniProt P37231). The assay can be described thus: ATG_PPARg_TRANS: Attagene TRANS-FACTORIAL HepG2 Assay for human Peroxisome Proliferator-activated Receptor-gamma (PPARg) (AID 2283007; active = hit-call score of the fitted dose curve at least 0.9, where 1 is the maximum). The method in brief:
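HepG2 cells are transiently transfected with GAL4-UAS reporter units driven by chimeric NR-Gal4 fusions and dosed for 24 h. Reporter mRNA is quantified by RT-PCR, 6-FAM labelling, HpaI digestion and capillary electrophoresis. Induction is scored against DMSO.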

Assay [12] has as its target Nuclear receptor subfamily 1 group I member 2 (Homo sapiens) (UniProt O75469). The assay can be described thus: ATG_PXR_TRANS: Attagene TRANS-FACTORIAL HepG2 Assay for human Pregnane X Receptor (PXR) (AID 2283008; active = hit-call score of the fitted dose curve at least 0.9, where 1 is the maximum). The method in brief:
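Measures mRNA induction of a GAL4-UAS-driven reporter in human HepG2 cells transiently expressing PXR fused to Gal4, following 24 h treatment. DMSO served as negative control and baseline.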

In assay [13] the target is human Retinoic Acid Receptor gamma (RARg), RARG (gene 5916) (UniProt P13631). The assay is described as follows: ATG_RARg_TRANS: Attagene TRANS-FACTORIAL HepG2 Assay for human Retinoic Acid Receptor gamma (RARg) (AID 2283009; active = hit-call score of the fitted dose curve at least 0.9, where 1 is the maximum). A digest of the protocol:
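HepG2 cells transiently transfected with multiplexed reporter units expressing chimeric RARg-GAL4 and GAL4-UAS-driven reporters; 24 h compound exposure. Reporter mRNA quantified by RT-PCR with fluorescent labelling and capillary electrophoresis; gain-of-signal fitted relative to DMSO baseline.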

Assay [14] addresses Nuclear respiratory factor 1 (Homo sapiens) (UniProt Q16656). The assay is described as follows: ATG_NRF1_CIS: Attagene CIS-FACTORIAL HepG2 Assay for human Nuclear Respiratory Factor 1 (NRF1) Orphan Gene (AID 2282987). Conditions: HepG2 NRF1 cis-element reporter, Attagene multiplex; actives raise or lower the signal. The method in brief:
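HepG2 cells transiently transfected with multiple cis-regulated reporter units, exposed 24 h. Reporter mRNAs measured by RT-PCR, fluorescent labelling, HpaI digestion and capillary electrophoresis; bidirectional fitting against DMSO.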

Assay [15] addresses Cellular tumor antigen p53 (Homo sapiens) (UniProt P04637). The assay is described as follows: ATG_p53_CIS: Attagene CIS-FACTORIAL HepG2 Assay for human p53 Transcription Factor (AID 2282994). Particulars: HepG2 p53 cis-element reporter, Attagene mRNA; actives raise or lower the signal. The method in brief:
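Multiplexed reporter mRNA assay in human HepG2 liver cells; cis-regulated units report endogenous factor activity. Values come from bidirectional curve fitting against DMSO negative control after 24 h treatment.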

A short description of assay [16]: BSK_4H_Eotaxin3: BioMAP Diversity Plus: 4H Assay for Eotaxin 3 Biomarker Activity (AID 2283000).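 Also: CCL26 protein level quantified by ELISA in parallel with SRB cytotoxicity check.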 Particulars: primary human endothelial cells (HUVEC); actives raise or lower the signal. The method in brief: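 ELISA quantitation of CCL26 (Eotaxin-3) protein from chemically dosed human vascular endothelial cells at 24 h; increases and decreases both scored relative to DMSO-treated baseline.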

Read-out in assay [17]: Intercellular Adhesion Molecule 1 (ICAM1), ICAM1 (gene 3383)
The assay can be described thus: BSK_3C_ICAM1: BioMAP Diversity Plus: 3C Assay for Intercellular Adhesion Molecule 1 (ICAM1) Biomarker Activity (AID 2283003). Conditions: primary human endothelial cells (HUVEC); actives raise or lower the signal. A digest of the protocol: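 Primary human umbilical vein endothelial cells in the BioMAP 3C system were exposed to chemicals for 24 h, then ICAM-1 was quantified by ELISA. Activity was fitted bidirectionally against the DMSO negative control baseline.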

For assay [18], the target named is human Retinoic Acid Receptor beta (RARb), RARB (gene 5915) (UniProt P10826). The assay can be described thus: ATG_RARb_TRANS: Attagene TRANS-FACTORIAL HepG2 Assay for human Retinoic Acid Receptor beta (AID 2283004; active = hit-call score of the fitted dose curve at least 0.9, where 1 is the maximum). The method in brief:
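Fluorescent capillary-electrophoresis detection of GAL4-UAS reporter mRNA defines the endpoint, with induction over DMSO-treated wells scored as activity. Transiently transfected human hepatoma HepG2 cells expressing exogenous NR–Gal4 proteins are exposed to test chemicals for 24 h.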

Where “and” joins values, the source holds several entries; their conditions need not be identical. Equal entries are not always repeated. Results filed as inconclusive are left out. A structure can be active in one record and inactive in another. Calls of active or inactive are those of the source. The calls were made as follows, unless noted: active = hit-call score of the fitted dose curve at least 0.9, where 1 is the maximum; inactive = score below 0.9.

Chain of Cellular tumor antigen p53 (Homo sapiens) (P04637 whole entry, looked up): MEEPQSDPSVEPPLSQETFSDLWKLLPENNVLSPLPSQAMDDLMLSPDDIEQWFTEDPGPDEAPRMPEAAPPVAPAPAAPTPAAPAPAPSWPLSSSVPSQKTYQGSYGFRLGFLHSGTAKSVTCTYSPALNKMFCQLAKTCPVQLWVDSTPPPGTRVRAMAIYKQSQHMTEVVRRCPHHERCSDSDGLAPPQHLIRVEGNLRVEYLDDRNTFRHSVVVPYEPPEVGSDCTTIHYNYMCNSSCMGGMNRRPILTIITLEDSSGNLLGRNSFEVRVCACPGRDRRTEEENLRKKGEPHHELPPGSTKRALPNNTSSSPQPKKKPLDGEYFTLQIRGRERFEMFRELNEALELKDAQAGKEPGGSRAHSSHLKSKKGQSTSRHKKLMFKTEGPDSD
Chain of Nuclear receptor subfamily 1 group I member 2 (Homo sapiens) (O75469 whole entry, looked up, the tested form may be a part): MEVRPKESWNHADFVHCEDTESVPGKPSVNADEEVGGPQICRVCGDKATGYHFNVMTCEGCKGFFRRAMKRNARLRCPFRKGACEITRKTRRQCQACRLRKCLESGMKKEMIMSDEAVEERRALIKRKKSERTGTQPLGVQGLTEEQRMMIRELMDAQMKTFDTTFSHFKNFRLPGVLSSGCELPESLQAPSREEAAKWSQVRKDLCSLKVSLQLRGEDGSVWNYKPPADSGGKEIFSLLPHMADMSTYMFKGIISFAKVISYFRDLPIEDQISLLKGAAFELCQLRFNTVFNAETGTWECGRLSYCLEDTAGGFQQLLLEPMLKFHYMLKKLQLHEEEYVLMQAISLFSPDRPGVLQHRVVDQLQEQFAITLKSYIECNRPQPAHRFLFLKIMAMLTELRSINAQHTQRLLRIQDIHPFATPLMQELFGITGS
Chain of Peroxisome proliferator-activated receptor gamma (Homo sapiens) (P37231 whole entry, looked up, the tested form may be a part): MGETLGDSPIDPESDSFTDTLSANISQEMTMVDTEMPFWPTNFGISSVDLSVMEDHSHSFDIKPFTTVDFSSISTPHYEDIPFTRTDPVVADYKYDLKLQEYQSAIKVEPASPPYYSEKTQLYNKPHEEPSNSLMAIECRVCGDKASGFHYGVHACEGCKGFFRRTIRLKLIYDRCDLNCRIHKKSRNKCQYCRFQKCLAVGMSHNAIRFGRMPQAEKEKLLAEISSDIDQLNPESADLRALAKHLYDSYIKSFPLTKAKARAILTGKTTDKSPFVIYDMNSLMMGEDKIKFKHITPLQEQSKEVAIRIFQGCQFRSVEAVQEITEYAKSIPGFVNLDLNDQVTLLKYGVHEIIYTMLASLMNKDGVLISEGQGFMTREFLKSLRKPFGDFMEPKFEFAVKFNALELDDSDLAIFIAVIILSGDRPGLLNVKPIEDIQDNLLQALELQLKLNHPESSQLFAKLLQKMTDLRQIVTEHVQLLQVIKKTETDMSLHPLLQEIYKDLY
Chain of Nuclear respiratory factor 1 (Homo sapiens) (Q16656 whole entry, looked up): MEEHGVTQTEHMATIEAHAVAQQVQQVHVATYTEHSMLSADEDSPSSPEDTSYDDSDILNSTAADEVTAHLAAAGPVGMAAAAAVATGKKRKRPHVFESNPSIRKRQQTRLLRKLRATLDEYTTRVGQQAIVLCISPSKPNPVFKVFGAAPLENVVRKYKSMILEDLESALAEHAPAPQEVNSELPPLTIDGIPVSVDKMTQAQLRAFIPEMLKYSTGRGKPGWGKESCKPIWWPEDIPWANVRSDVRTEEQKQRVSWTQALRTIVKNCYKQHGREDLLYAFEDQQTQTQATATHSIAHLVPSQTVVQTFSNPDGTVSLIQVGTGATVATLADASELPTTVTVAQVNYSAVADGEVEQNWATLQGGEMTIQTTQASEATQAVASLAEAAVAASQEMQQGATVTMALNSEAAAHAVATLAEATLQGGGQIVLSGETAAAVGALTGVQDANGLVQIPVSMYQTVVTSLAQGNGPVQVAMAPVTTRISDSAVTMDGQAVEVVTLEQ
Chain of human Peroxisome Proliferator-activated Receptor alpha (PPARa), PPARA (gene 5465) (Q07869 whole entry, looked up, the tested form may be a part): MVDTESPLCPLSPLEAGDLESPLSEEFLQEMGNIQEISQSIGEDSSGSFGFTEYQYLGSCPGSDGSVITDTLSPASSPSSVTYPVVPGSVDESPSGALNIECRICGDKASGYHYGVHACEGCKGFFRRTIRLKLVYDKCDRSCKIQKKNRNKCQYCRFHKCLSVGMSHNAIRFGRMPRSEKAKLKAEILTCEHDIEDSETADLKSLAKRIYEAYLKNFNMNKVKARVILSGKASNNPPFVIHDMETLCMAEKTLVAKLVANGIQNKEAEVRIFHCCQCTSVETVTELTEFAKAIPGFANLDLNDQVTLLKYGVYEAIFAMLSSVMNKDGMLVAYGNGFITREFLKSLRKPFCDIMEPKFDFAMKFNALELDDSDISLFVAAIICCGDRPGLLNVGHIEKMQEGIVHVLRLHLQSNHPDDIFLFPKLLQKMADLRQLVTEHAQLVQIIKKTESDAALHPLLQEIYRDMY
Chain of Myc proto-oncogene protein (Homo sapiens) (P01106 whole entry, looked up): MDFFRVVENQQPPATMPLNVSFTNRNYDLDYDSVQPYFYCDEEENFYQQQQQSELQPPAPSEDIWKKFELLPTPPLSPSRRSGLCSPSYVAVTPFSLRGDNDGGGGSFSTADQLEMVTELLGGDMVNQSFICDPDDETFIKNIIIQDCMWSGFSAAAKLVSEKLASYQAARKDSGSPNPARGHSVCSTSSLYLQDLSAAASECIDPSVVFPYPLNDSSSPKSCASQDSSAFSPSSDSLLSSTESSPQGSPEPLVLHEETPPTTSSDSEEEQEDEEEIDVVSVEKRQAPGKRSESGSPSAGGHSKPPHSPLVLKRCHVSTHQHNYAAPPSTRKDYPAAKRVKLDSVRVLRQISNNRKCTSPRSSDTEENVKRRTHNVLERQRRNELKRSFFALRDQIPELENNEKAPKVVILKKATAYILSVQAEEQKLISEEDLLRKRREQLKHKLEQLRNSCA
Chain of human Retinoic Acid Receptor gamma (RARg), RARG (gene 5916) (P13631 whole entry, looked up, the tested form may be a part): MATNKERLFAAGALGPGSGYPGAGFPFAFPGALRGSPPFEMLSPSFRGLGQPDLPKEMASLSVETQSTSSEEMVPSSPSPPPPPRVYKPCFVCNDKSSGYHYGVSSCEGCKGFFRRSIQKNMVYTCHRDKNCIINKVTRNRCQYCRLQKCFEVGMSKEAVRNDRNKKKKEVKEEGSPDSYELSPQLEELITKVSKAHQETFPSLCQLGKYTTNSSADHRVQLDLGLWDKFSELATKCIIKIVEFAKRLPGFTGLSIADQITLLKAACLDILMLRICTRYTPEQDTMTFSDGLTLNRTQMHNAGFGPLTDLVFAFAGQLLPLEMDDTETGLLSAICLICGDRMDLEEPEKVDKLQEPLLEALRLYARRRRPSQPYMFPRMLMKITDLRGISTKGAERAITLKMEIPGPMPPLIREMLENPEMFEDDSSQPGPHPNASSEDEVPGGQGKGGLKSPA
Chain of human Peroxisome Proliferator-activated Receptor delta (PPARd), PPARD (gene 5467) (Q03181 whole entry, looked up, the tested form may be a part): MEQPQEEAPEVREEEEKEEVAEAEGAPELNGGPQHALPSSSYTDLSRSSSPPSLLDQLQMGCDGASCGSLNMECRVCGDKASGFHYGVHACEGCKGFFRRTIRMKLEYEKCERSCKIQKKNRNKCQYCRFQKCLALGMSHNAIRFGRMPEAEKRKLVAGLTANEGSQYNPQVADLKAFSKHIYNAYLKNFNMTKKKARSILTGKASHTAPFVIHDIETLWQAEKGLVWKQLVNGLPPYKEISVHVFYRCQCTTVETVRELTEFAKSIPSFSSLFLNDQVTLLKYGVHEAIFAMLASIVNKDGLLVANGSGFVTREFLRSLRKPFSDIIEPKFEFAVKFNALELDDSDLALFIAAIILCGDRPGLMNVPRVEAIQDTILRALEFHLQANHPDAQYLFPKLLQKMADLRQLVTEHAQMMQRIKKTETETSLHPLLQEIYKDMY
Chain of human Retinoic Acid Receptor beta (RARb), RARB (gene 5915) (P10826 whole entry, looked up, the tested form may be a part): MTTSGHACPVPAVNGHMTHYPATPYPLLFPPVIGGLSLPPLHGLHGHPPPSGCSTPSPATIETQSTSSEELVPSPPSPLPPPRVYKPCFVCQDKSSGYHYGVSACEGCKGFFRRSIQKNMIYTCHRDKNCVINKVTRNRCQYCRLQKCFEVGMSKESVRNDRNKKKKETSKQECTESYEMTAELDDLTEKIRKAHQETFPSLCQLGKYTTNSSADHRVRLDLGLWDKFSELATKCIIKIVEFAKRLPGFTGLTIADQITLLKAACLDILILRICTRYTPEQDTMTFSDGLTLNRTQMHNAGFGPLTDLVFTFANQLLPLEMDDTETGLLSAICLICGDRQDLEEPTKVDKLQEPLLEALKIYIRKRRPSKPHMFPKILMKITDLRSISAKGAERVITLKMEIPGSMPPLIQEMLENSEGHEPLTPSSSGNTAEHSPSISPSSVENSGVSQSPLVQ

By AC50 is commonly meant the concentration at which the activity in the assay is half-maximal. On to `O=C(O)C(F)(F)C(F)(F)C(F)(F)C(F)(F)C(F)(F)C(F)(F)C(F)(F)C(F)(F)Cl`, for which the outcome in assay [1], in assay [2], in [3], in [4], in assay [6] and in [7] was inactive. The call in assay [10], in assay [12] and in assay [13] was inactive. Besides, the half-maximal activity concentration (AC50) in [4] is 12.7 µM (active); in [5], 50 µM (active) and 57.9 µM (active); in [6], 54.4 µM (active); in [7], 44.9 µM (active); in assay [8], 48.7 µM (active); in assay [9], 20.2 µM (active) and 18.8 µM (active). Further, the AC50 in assay [11] is 31.1 µM (active) and 34.1 µM (active); in assay [12], 50 µM (active).

As for `FC(F)(F)C(F)(F)C(F)(F)C(F)(F)C(F)(F)C(F)(F)C(F)(F)C(F)(F)CCS`, the result in assay [14], in assay [2], in assay [3], in assay [4], in assay [5] and in assay [15] was inactive. Further, the outcome in [7], in assay [8], in [16], in assay [9] and in assay [17] was inactive.

Turning to `CC/C=C\CCOC(C)=O`, the compound was called inactive in [14], in [2], in [3], in [4], in assay [5] and in [15]. Further, the compound was called inactive in [9] and in assay [12].

Turning to `CC(C)c1ccccc1N`, the outcome in [14], in assay [1], in [2], in [3], in assay [4] and in assay [9] was inactive. In addition, the compound was classed as inactive in assay [18], in [11] and in assay [12].

On to `CCN(CC)c1ccc2c(C)cc(=O)oc2c1`, for which the result in assay [1], in assay [2], in [3], in assay [5], in assay [15] and in [7] was inactive. Also, the result in [8], in assay [16], in assay [9], in [10] and in [17] was inactive. The half-maximal activity concentration (AC50) in assay [4] was 59.3 µM (active); in [6] it was 20 µM (active); in assay [11], 27.2 µM (active); in [12], 3.63 µM (active).
